Screening data deposited in PubChem by several laboratories.
Shown are actives, neighbours in structure and some others; about 2.2% of the full set was active somewhere.
M18AAP inhibitor: PfM18AAP enzyme inhibition; recombinant PfM18AAP, H-Glu-NHMec fluorogenic cleavage; inhibition, % at 7.35 µM; 290,000 compounds, 1.2% hits;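 active means inhibition above the campaign mean inhibition over all tested compounds plus 3 SD, cut at about 28% in these data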
GC-A act: GC-A (human) enzyme activation. P16066. HEK293 GC-A cells, cGMP TR-FRET, EC30 ANP; 0% at EC30 ANP, 100% saturating ANP. activation, % at 10 µM. 370,000 compounds, 0.14% hits; in the data active means activation above about 40%
GC-B act: GC-B (human) receptor activation; P20594; HEK293-GC-B cells, CNP EC30, cGMP TR-FRET; 0% at EC30 CNP, 100% saturating CNP; activation, % at 10 µM; 370,000 compounds, 0.11% hits;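 active means activation at 10 µM reaching about 35% in either raw or pattern-adjusted values, limit read from the data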
PLCg1 inh: inhibitors of human phospholipase C gamma1; purified PLC-gamma1, fluorogenic substrate, fluorescence; inhibition, % at 12.2 µM; 370,000 compounds, 0.84% hits; in the data active means inhibition above about 9.5%
Target sequence (P19174 whole entry, looked up): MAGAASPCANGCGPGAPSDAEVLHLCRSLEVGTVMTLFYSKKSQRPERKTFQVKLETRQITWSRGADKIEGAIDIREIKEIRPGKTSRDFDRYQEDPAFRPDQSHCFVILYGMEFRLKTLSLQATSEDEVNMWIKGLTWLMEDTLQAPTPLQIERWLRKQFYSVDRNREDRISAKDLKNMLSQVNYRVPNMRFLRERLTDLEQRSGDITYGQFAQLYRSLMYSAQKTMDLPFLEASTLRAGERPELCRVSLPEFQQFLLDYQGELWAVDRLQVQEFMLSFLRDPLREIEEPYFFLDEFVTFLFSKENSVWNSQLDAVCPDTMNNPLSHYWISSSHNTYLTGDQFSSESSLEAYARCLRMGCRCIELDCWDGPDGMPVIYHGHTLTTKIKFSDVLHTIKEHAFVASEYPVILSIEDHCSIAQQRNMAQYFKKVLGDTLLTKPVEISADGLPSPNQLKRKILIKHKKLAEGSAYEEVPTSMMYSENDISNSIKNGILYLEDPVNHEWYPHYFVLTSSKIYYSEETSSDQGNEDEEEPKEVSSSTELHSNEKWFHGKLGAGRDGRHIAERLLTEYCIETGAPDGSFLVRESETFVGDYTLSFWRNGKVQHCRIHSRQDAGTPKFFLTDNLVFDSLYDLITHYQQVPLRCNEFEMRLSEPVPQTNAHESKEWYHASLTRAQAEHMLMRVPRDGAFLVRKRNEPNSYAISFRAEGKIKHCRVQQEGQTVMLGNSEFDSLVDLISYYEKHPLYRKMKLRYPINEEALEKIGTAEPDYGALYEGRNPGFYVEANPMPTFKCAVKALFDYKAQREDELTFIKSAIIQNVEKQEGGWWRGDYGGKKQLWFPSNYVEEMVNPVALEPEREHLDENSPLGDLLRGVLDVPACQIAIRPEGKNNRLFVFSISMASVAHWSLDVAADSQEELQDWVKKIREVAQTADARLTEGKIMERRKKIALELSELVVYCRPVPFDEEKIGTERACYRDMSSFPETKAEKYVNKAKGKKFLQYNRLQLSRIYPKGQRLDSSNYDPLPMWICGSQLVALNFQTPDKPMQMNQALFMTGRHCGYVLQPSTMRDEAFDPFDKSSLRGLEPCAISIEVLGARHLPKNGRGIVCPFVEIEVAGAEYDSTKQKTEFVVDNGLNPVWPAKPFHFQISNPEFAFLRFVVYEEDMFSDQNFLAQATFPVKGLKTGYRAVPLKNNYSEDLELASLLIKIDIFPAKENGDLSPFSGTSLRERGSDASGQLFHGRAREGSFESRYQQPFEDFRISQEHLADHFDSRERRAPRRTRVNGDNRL
PLCb3 inh: inhibitors of human phospholipase C beta3; Purified PLC-beta3, fluorogenic substrate, fluorescence; inhibition, % at 12.2 µM; 370,000 compounds, 0.18% hits
Rce1 inhib: inhibitors of yeast Ras-converting enzyme. Q03530. yeast membranes, quenched prenylated peptide cleavage fluorescence. calls only. 290,000 compounds, 0.27% hits. AID 2563;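 active means fall in fluorescence gain of 50% or more versus controls, with final raw signal at or below 3038400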
PLCg1 ctr: PLC-gamma1 inhibition, counter-screen for PLC-beta3 hits; shares compounds with PLCg1 inh; inhibition, % at 12.3 µM; AID 743258; 3,300 compounds, 3.1% hits; purified PLC-gamma1, fluorogenic substrate, fluorescence; in the data active means inhibition above about 9.5%
PLCbeta3 conf: human PLC-beta3 inhibition, confirmation; shares compounds with PLCg1 inh; purified PLC-beta3, fluorogenic substrate fluorescence; inhibition, % at 12.3 µM; 3,300 compounds, 1% hits; AID 743261
Hits are given with their value; n = inactive; x = not tested or not shown. Unless noted, no stated cut-off is given here; in the data, active means inhibition above about 11%; inactive means the rest.

SMILES	M18AAP inhibitor	GC-A act	GC-B act	PLCg1 inh	PLCb3 inh	Rce1 inhib	PLCg1 ctr	PLCbeta3 conf
Cc1nn(C(=O)N2CCOCC2)c(C)c1CN1C(=O)c2ccccc2C1=O	n	n	n	n	n	x	x	x
Cc1cc(C(=O)N2CCC2(C)C(=O)Nc2ccc3[nH]ncc3c2)nn1C (stereo not drawn)	x	n	n	n	15	x	n	n
O=C(C[C@@H]1C/C=C\CCC(=O)OC[C@@H]2CCCN2C1=O)N[C@@H](CO)Cc1ccccc1	x	n	n	13	12	x	n	n
O=C(NC1CCCCC1)O[C@H]1CC[C@@]23CCCN2C(=O)CCC[C@H]3C1	x	n	n	n	n	x	x	x
O=C(C(=O)N1CCN(c2ccccc2)CC1)c1c[nH]c2ccccc12	n	n	n	n	n	n	x	x
C[N+]1(C)CCC(OC(=O)C(O)(c2ccccc2)C2CCCC2)C1 (stereo not drawn)	x	n	n	10	n	n	n	n
NC(=NC(=O)/C=C/c1ccccc1Br)N(CC#Cc1ccccc1)CC#Cc1ccccc1	x	n	n	n	n	x	x	x
COc1ccc(CCN2CC(=O)N3CCc4ccc(N5CCOCC5)cc4C3CC2=O)cc1OC (stereo not drawn)	x	n	n	n	n	x	x	x
CCOc1ccc(CCNC(=O)COC(=O)c2oc3ccccc3c2COC)cc1OCC	x	n	n	14	n	x	n	n
COc1ccc(C(=O)OCCN2CCN(C3CN(Cc4cn(Cc5ccccc5C(F)(F)F)nn4)S(=O)(=O)C3)CC2)cc1OC (stereo not drawn)	x	n	n	n	n	x	x	x
COC(=O)[C@]12C[C@H](CC(=O)NCCc3ccccc3OC)C(=O)N(Cc3ccc(Cl)cc3Cl)C1=C[C@H](C(C)(C)C)O[C@@H]2C	x	n	n	n	n	x	x	x
Cc1ccc2c(c1)C1CS(=O)(=O)N(Cc3ccccc3)CN1C2 (stereo not drawn)	x	n	n	n	n	x	x	x
CCc1ccc(C2c3[nH]c4ccccc4c3CCN2C(=O)c2cc(C)nn2C)cc1 (stereo not drawn)	n	n	n	10	n	n	n	n
COC(=O)[C@]12C[C@H](CC(=O)NCc3cccc(C(F)(F)F)c3)C(=O)N(Cc3ccco3)C1=C[C@H](C(C)(C)C)O[C@@H]2C	x	n	n	n	n	x	x	x
CC1CCN(C(=O)c2ccc3c(c2NCCO)C(=O)c2ccccc2C3=O)CC1	n	n	n	10	15	n	n	n
N#Cc1c(NC(=O)CSc2nnnn2C2CCCC2)sc2c1CCCC2	n	n	n	10.0	n	n	n	n
COc1cc(C=NNC(=O)CN2CCN(Cc3ccc(C)cc3)CC2)cc(OC)c1O	x	n	n	n	n	x	x	x
Cc1cc(C(F)(F)F)cc(NNC(=O)NC(=O)c2ccc(Cl)cc2)n1	n	n	n	n	n	n	x	x
O=C(Cc1ccc(NC(=O)C2CCN(C(=O)C3CCCCC3)CC2)cc1)Nc1ccc(C(=O)N2CCOCC2)cc1	x	n	n	13	n	x	n	n
COc1cccc(Oc2ccc(S(=O)(=O)N3CCCC3)cc2[N+](=O)[O-])c1	n	n	n	9.6	n	n	n	n
CC(=NN1CCN(Cc2ccccc2Cl)CC1)c1ccc(O)cc1	x	n	n	15.8	n	x	n	n
O=C(Nc1ncc2c(n1)CC(c1cccc(Cl)c1)CC2=O)c1ccco1 (stereo not drawn)	n	n	n	19	n	n	n	n
Nc1cccc(C(=O)Nc2ccc3nc(-c4cccnc4)[nH]c3c2)c1	n	n	n	12	n	n	n	n
Clc1ccc(-c2csc(Nc3cccnc3)n2)cc1	n	n	n	10	n	n	n	n
O=[N+]([O-])c1cc(Cl)cc(/C=N\Nc2ccccn2)c1O	n	n	n	n	n	n	x	x
SMILES	M18AAP inhibitor	GC-A act	GC-B act	PLCg1 inh	PLCb3 inh	Rce1 inhib	PLCg1 ctr	PLCbeta3 conf
CN1CCN(C(c2ccccc2)c2nnnn2C(C)(C)C)CC1 (stereo not drawn)	x	n	n	11.6	n	x	n	n
COCCNC(=O)Cn1nc(-c2ccc(Cl)cc2)c2ccccc2c1=O	n	n	n	12	n	n	n	n
O=C1C(Nc2ccc(O)cc2)=C/C(=N/S(=O)(=O)c2cccs2)c2ccccc21	n	n	n	20	n	n	29	11
Cc1nnc(SC/C=C/c2ccccc2)n(N)c1=O	n	n	n	n	n	n	x	x
C[C@H]1COc2cc(Br)ccc2S(=O)(=O)N1Cc1cn(Cc2ccc(Cl)cc2)nn1	x	n	n	n	n	x	x	x
CC(=O)Nc1nnc(CCS(=O)(=O)c2ccc(C)c(C)c2)s1	n	n	n	14	n	n	n	n
COc1ccc(-n2c(SCC(=O)Nc3cc(C)c(NC(=O)c4ccccc4)cc3OC)nnc2-c2ccco2)cc1	x	n	n	n	n	x	x	x
CN(CC(=O)Nc1ccc(Cl)c(C(F)(F)F)c1)C(=O)Cc1n[nH]c(=O)c2ccccc12	x	n	n	10	n	n	n	n
CC1=CC(=O)C(C(C)C)=CC1=NC(=O)c1ccc(C)cc1	n	n	n	11.4	11.0	n	n	n
Cc1[nH]c(=O)c(C#N)c(C)c1CSc1ncccn1	x	n	n	12	n	n	n	n
C/C(=C/c1c[n+](Cc2ccc3c(c2)OCO3)c(N)[nH]1)Cn1[nH]c(=O)n(-c2ccccc2)c1=O	x	n	n	n	n	x	x	x
COCC(=O)N(Cc1ccccc1)c1ccccc1C(=O)Nc1cc(OC)ccc1OC	x	n	n	n	n	x	x	x
C=CCn1c(SCc2cccc(C(F)(F)F)c2)nnc1-c1ccc(OC)cc1	x	n	n	n	n	x	x	x
CC(C)OC(=O)c1ccccc1C(=O)c1ccc(N)c([N+](=O)[O-])c1	n	n	n	9.8	n	n	n	n
COc1ccc(CN(C)Cc2ccccc2)c(OC)c1OC	n	n	n	11	n	n	n	n
COc1ccc(N2CCN(C(=O)C(=O)c3c[nH]c4ccccc34)CC2)cc1	n	n	n	9.8	n	n	n	n
COc1cccc(N=Nc2c(C)[nH]n(-c3ccccc3)c2=O)c1	n	n	n	n	n	n	x	x
COc1ccc(S(=O)(=O)Nc2c(F)cccc2F)cc1	n	n	n	14	n	n	n	n
CCCn1c(-c2cccs2)nc2nc3ccccc3nc21	n	n	n	n	n	n	x	x
